Rows were chosen to be rich in hits. Some 3.1% of all compounds tested hit in one or more screens of this group.
Nrf2 ARE act = activates Nrf2 signaling; AREc32 ARE-luciferase reporter (MCF7-derived line), luminescence, 24 h; Potency, µM (titrated, usually from 46.1 µM), for the others: at the highest dose activation, usual class: activators; actives 0.31% (n = 410,000); AID 624171; also: potency is read from the fitted curve at half-maximal effect; % of control where 0% means no effect; nearly all actives have a fitted effect of over 65% in size
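Reporter line AREc32 (ARE-Fluc), seeded overnight in OPTI-MEM with 5% FBS; compound pin-transferred, 24 hr at 37 deg C, 5% CO2; luminescent read-out.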
IL2 activator = activators of IL-2. IL-2 activation reporter assay, cell-based qHTS; stimulated with anti-CD3/CD4/CD28 beads; in transgenic mouse T cells. activation, % (series mostly up to about 46 µM). actives 0.065% (n = 360,000); in the data active = activation above about 50%; inconclusive = mostly about 30% to 49%; also: 0% is about no effect
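Unstimulated transgenic mouse T cells; 60-min compound exposure; bead-based TCR/CD4/CD28 stimulation; 18 h culture, 37 degrees C; dual fluorescence (EGFP, DsRed) plate cytometry.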
ELG1 DNA repair = inhibitors of ELG1-dependent DNA repair in HEK293T cells; HEK293T ELG1-luciferase reporter, luminescence, 16 h; DNA damage induced by 5-fluorouridine; Potency, µM (top dose mostly 46.1 µM), without a hit: top-dose activity change, negative = inhibition, actives largely listed as inhibitors; actives 2.3% (n = 330,000); AID 504467; also: potency is read from the fitted curve at half-maximal effect; % is scaled to controls: 0 for no effect and ±100 for the full control effect; nearly all actives have a fitted effect of over 55% in size
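DMSO vehicle served as the neutral condition. Each well held 2,000 cells given 5-fluorouridine plus compound; after 16 hr at 37 °C/5% CO2, ONE-Glo was added and luciferase measured 30 min later.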
BRCA1 expr up = increases BRCA1 expression; actives 1.1% (n = 380,000); Potency, µM (top dose mostly 46.1 µM), for inactives: at the highest dose activation, hits mostly activators; MCF7-BRCA1-FFLuc reporter, luminescence, 48 h; response scale: scaled: vehicle 0%, 10 µM genistein 100%; also: potency is read from the fitted curve at half-maximal effect; nearly all actives have a fitted effect of over 80% in size
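First, MCF7-BRCA1-FFLuc cells (2000/well) attach for 2 h; next, compounds are pin-added and incubated 48 h at 37 °C; finally, luciferase reagent is added and luminescence read after 15 min.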
The depositor's hits bear a star; ? = inconclusive; nt = not tested or not shown. Unless noted, calls follow the shape of the dose curve; as a rule, active = well fitted curve in the direction sought with a large enough effect; inconclusive = small, poorly fitted or top-dose-only effect, or another doubt; inactive = no such curve, though single readings can be large; an effect the other way counts as inactive or inconclusive.

SMILES	Nrf2 ARE act	IL2 activator	ELG1 DNA repair	BRCA1 expr up
COc1ccc(-c2cn3nc(N4CCCC(C(=O)Nc5ccccc5OC)C4)sc3n2)cc1 (configuration not stated)	2%	nt	nt	nt
COc1cc2c(cc1OC)CN(c1ccc(C(F)(F)F)cn1)CC2	4%	0	?	13µM*
Cc1ccc(NC(=O)c2ccc(OC(=O)CCN3C(=O)c4ccccc4C3=O)cc2)cc1	2%	-3	?	7.1µM*
Cc1cccc(NC(=O)Cn2nnc3ccccc32)c1	5%	2	?	13µM*
CC(/C=N/NC(=O)c1ccc(Br)cc1)=C\c1ccccc1	4%	-3	?	46%
CN(C(=O)CCc1nc(-c2ccccc2F)no1)c1ccc(Cl)cc1	3%	nt	nt	nt
CCCCc1ccc(NC(=O)COc2cccc3c(=O)n(C)ccc23)cc1	-1%	nt	nt	0%
COc1ccccc1N1CCN(C(=O)CCCCCn2c(=S)[nH]c3cc4c(cc3c2=O)OCO4)CC1	-1%	-1	nt	-3%
O=c1c(Cl)cc(Cl)nn1-c1ccccc1	22%	-6	23µM*	-93%
CC(=C/c1ccccc1)/C=N/Nc1nc(N2CCCCC2)nc(N2CCCCC2)n1	0%	0	-4%	-35%
Cc1ccc(S(=O)(=O)N(C)C)cc1NC(=O)c1cc(S(=O)(=O)N2CCCCC2)ccc1N1CCOCC1	0%	-4	10µM*	-14%
Cc1nc(-c2ccc(C)c(N3CCN(C(=O)Nc4cccc(Cl)c4C)CC3)c2)no1	3%	nt	nt	-7%
Cc1ccc2cc(CCNC(=O)c3ccco3)c(=O)[nH]c2c1	1%	1	?	13µM*
COc1cccc(CC(=O)n2nc(N)c3cc4ccc(OC)cc4nc32)c1	0%	2	9.2µM*	-30%
CC1CCc2sc(C(=O)NCc3ccccn3)cc2C1 (configuration not stated)	4%	1	?	11µM*
O=[N+]([O-])c1ccc(Cl)cc1N/N=C/c1ccncc1	1µM*	0	-4%	-40%
Nc1nnc(SCCOc2ccc(Br)cc2)s1	2%	2	?	11µM*
O=C(NCc1ccccc1)C(c1ccccc1)N(Cc1ccc2c(c1)OCO2)C(=O)Cc1cccs1 (configuration not stated)	-1%	-1	16µM*	-66%
Cn1cc(/C=C(\C#N)C(=O)Nc2ccccc2O)c2ccccc21	12%	?	8.2µM*	12%
CSCCC(NS(=O)(=O)c1ccc2c(c1)oc(=O)n2C)C(=O)N1CCN(c2cc(Cl)ccc2C)CC1 (configuration not stated)	4%	nt	nt	nt
CCOC(=O)N1CCN(C(=O)c2ccc3c(c2)sc2nc(-c4ccccc4)cn23)CC1	5%	0	?	10µM*
CC(=O)N1CCCN(C(=O)c2ccc3nc(Cc4ccccc4F)oc3c2)CC1	8%	2	26%	19%
Cn1c(CCN2CCN(c3ccccn3)CC2)nc2cc(NC(=O)COc3ccc(Cl)cc3)ccc21	0%	-3	9.2µM*	-40%
O=c1c(O)c(-c2ccccc2)oc2cc(O)cc(O)c12	-1%	1	13µM*	?
COc1ccc(NC(=O)Nc2nnc(N(C)C3CCCCC3)s2)c(OC)c1	0%	nt	nt	nt
SMILES	Nrf2 ARE act	IL2 activator	ELG1 DNA repair	BRCA1 expr up
C/C(=C\C(=O)c1ccncc1)Nc1ccccc1O	14µM*	0	2%	-56%
CCOC(=O)N1CCN(C(=O)c2ccc3c(=O)n(Cc4ccccc4)c(=S)[nH]c3c2)CC1	0%	-2	-13%	-41%
Cc1ccc(C)c(C(=O)CSc2nc3cc(C(=O)NC4CCCC4)ccc3c(=O)n2CC2CCCO2)c1 (configuration not stated)	0%	nt	nt	9%
Cc1cc2ccccc2n2c(SCC(=O)Nc3cccc(C(F)(F)F)c3)nnc12	0%	nt	nt	nt
Cc1ccc(NC(=O)C2CCCN2S(=O)(=O)c2ccc3nc(-c4ccccc4)[nH]c3c2)cc1F (configuration not stated)	-1%	nt	nt	nt
CN(C)S(=O)(=O)c1cccc(NC(=O)COc2ccc(C(=O)c3ccccc3)cc2)c1	4%	-5	13µM*	-50%
O=C(Nc1ccc2c(c1)COC2=O)c1ccc(Cl)c(Cl)c1	-1%	-4	?	14µM*
Cn1c(/C=C/c2ccc(Cl)cc2)nc2ccccc2c1=O	13%	0	?	-14%
Cc1cccc(NC(=O)CSc2ncnc3sc(C)c(C)c23)n1	10%	-3	-19%	-9%
COc1ccc(NCc2nc3ccccc3n2C)cc1	5%	0	?	4µM*
COc1cc(Cl)c(C)cc1NC(=O)CSc1cc(-c2ccccc2)nc(C)n1	-1%	nt	nt	nt
c1ccc(C2=Nn3c(nnc3-c3cccnc3)SC2)cc1	4%	1	?	-34%
C#CCn1c(=NC(=O)c2ccco2)sc2cccc(Cl)c21	4µM*	-3	22%	-11%
Cc1c(C(=O)N(C)C)sc2c1c(=O)n(-c1ccc(Cl)c(Cl)c1)c(=O)n2CC(=O)Nc1ccc(Br)cc1F	nt	nt	nt	7%
CCOC(=O)CC(NC(=O)c1cc2cccc(OC)c2oc1=O)c1ccc(OC)cc1 (configuration not stated)	22%	1	?	13µM*
CCOc1ccc(-c2nc(-c3cccnc3)no2)cc1	-3%	1	?	20%
Cc1ccc(NC2=Nc3ccccc3CC2)cc1	-2%	4	?	1%
CC(C)n1c(NCCc2ccccc2)nc2c1c(=O)n(C)c(=O)n2C	0%	-1	18µM*	-63%
O=C(NCCCCc1ccccc1)c1cccc(Br)c1	0%	0	-4%	39%
Cc1cc(C)c(S(=O)(=O)NCC(c2ccc(N(C)C)cc2)N2CCc3ccccc32)c(C)c1 (configuration not stated)	5%	nt	nt	nt
C[C@H]1CN([C@@H](C)CO)C(=O)CCCn2cc(nn2)CO[C@@H]1CN(C)C(=O)Nc1ccc(N2CCN(C)CC2)cc1	0%	-2	nt	31%
CC(C)CCNC(=O)CSCc1cnn(-c2ccccc2)c1-n1cccc1	4%	nt	nt	nt
Cn1cc([N+](=O)[O-])c(C(=O)Nc2cc(Oc3cccnc3)cc([N+](=O)[O-])c2)n1	?	3	3.2µM*	-92%
FC(F)(F)c1cccc(N2CCN(c3ncnc4c3nc3n4CCCC3)CC2)c1	-3%	nt	nt	nt
Cc1nc(-c2ccc(NC(=O)Cc3ccccc3)cc2)cs1	2%	-3	?	8.9µM*
SMILES	Nrf2 ARE act	IL2 activator	ELG1 DNA repair	BRCA1 expr up
Cc1nc2ccc(NC(=O)c3ccc(S(=O)(=O)N(C)C)cc3)cc2s1	0%	4	-14%	-1%
Cc1cc(C)n(C(C)CC(=O)Nc2ccc(Cl)cc2C)n1 (configuration not stated)	-1%	nt	nt	nt
COc1ccc(C2=NN(CC(=O)NCCc3ccccc3)C(=O)CC2)cc1	1%	nt	nt	nt
O=S(=O)(NCCc1cn2ccsc2n1)c1ccc(Cl)cc1	2%	nt	nt	nt
CCC1CCCCN1C(=O)c1ccc([N+](=O)[O-])o1 (configuration not stated)	20µM*	-1	5%	-24%
Cc1ccccc1C(=O)N/N=C/c1cccc2ccccc12	3%	-1	?	13µM*

Screening results from PubChem BioAssay.
